PAX8 reporter: lowers PAX8-driven luciferase in RMG-I cells | actives 1.2% (n = 360,000) | inhibition, % at 12.6 µM | RMG-I TPO-luciferase reporter, SteadyGlo, 24 h | AID 652154;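 active means mean replicate inhibition at least 60% with every replicate also reaching 60%; inconclusive means only one of the two criteria is met; inactive means mean below 60% and not all replicates reaching 60%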;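 further: luciferase light reporting Pax8 driven TPO promoter activity; plate controls were median of neutral control wells for no effect and mitoxantrone controls for full effect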
LGR2 inh: blocks bursicon-induced cAMP signaling via Drosophila LGR2; actives 0.35% (n = 380,000); inhibition, % at 9.99 µM; AID 720647; HEK293 LGR2, CRE-luciferase, bursicon-stimulated, 4 h;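 active means drop in luminescence signal, shown as inhibition above about 50% in the replicate tests, limit read from the data, passing the limit was not always enough; inconclusive means probably only some replicates passing the limit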;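 further: agonist challenge used bursicon conditioned medium at about half maximal strength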
Shn3 inh set2: inhibitors of Schnurri-3 3'UTR reporter in osteoblasts. Clone20 osteoblast Shn3 3'UTR firefly luciferase, 24 h. inhibition, % at 12.5 µM. actives 0.52% (n = 360,000). AID 588674;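 active means mean inhibition of at least 75% with every replicate also reaching 75%; inconclusive means mean inhibition at least 75% but some replicate below; inactive means mean inhibition below 75%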;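 further: 0% = median of neutral control wells and 100% = pilot-screen positive control compound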
EBV LMP1 NFkB: Epstein-Barr LMP1 NF-kappaB reporter inhibition; LMP1-induced NF-kappaB luciferase reporter cells, luminescence; inhibition, % at 12.5 µM; actives 0.69% (n = 350,000); AID 504558; in the data active means inhibition above about 41%; inconclusive means no clear call, values can overlap the other calls;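 further: 0% = neutral control wells and 100% = reference inhibitor control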
MITF TRPM1 inh: MITF TRPM1 promoter inhibition in SK-MEL-5 cells; SK-MEL-5 TRPM1 promoter luciferase, 24 h; inhibition, % at 12.5 µM; actives 0.83% (n = 330,000); AID 488899;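 active means mean inhibition across replicates of 60% or more, whatever share of single replicates reaches that level; inconclusive means some that reach 60%, reason not given; inactive means mean inhibition across replicates below 60%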
EWS-Fli block: inhibitors of EWS/Fli oncoprotein transcriptional activity; actives 0.67% (n = 350,000); A673 NR0B1-luciferase reporter, viability-normalised; inhibition, % at 12.6 µM; AID 651661;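 active means mean inhibition of at least 50% after viability correction, with every replicate also passing that limit; inconclusive means mean reaches 50% but only one of two replicates passes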;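 further: firefly luciferase signal divided by Alamar Blue viability fluorescence both relative to DMSO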
DNA binding: small molecule DNA binding by fluorescence polarization; shares compounds with EWS-Fli block; salmon sperm DNA acridine orange fluorescence polarization; AC35, µM (top dose mostly 68 µM), for inactives: at the highest dose activity change, negative = DNA binding; actives 2% (n = 640); AID 720586;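 active means fitted curve reaches a 35% signal fall AC35 below twice the sample's top valid tested dose, actives reach about 48 µM in these data; inactive means the rest, including activity in the rising direction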;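 further: lower polarization ratio signals compound binding to DNA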
An asterisk follows results filed as active; ? = inconclusive; / = not tested or not shown. This is a sample that favours compounds with a hit; in the whole collection about 2.2% have one here.

SMILES	PAX8 reporter	LGR2 inh	Shn3 inh set2	EBV LMP1 NFkB	MITF TRPM1 inh	EWS-Fli block	DNA binding
S=C(NCCN1CCOCC1)Nc1ccccc1Cl	9	2	14	-3	0	83*	0%
O=C(Nc1ccc(NC(=O)c2cc3ccccc3o2)cc1)c1ccc2c(c1)OCCO2	-1	1	23	19	55	58*	-2%
CCC(=O)N1CC[C@@H]2[C@H]1c1cc(-c3ccccc3F)ccc1N(C)[C@@H]2CO	-5	4	/	/	/	-9	/
O=C(C[C@@H]1CC[C@H]2[C@@H](COC[C@H](O)CN2Cc2nccs2)O1)NCc1ccc(Oc2ccccc2)cc1	/	23	/	/	/	/	/
COC(=O)C[C@H]1CC[C@H]2[C@H](COc3ccc(NC(=O)c4cc(C)on4)cc3C(=O)N2C)O1	-16	-15	/	/	/	1	/
C[C@H](CO)N1C[C@H](C)[C@H](CN(C)S(=O)(=O)c2cccs2)OCCCC[C@H](C)Oc2ccc(NC(=O)Nc3cccc4ccccc34)cc2C1=O	14	10	/	/	/	2	/
CCc1c(C(=O)NN2C(=O)C3CCCCC3C2=O)csc1C (configuration not stated)	2	22	-9	1	-20	65*	-2%
CC(=O)N1CCCC(c2cc(C(=O)Nc3ccccc3)no2)C1 (configuration not stated)	?	88*	46	/	/	75*	-2%
CCCn1nnc(NC(=S)NC(=O)C(C)(C)C)n1	-21	12	15	-7	-8	87*	0%
Nc1ccc(-c2cc3ccccc3c(=O)o2)cc1	-14	-13	38	37	74*	64*	-24%
CCCCCCCCCCCCCCCCn1cc[n+](C)c1	99*	/	81	5	70*	73*	-17%
CCCCN(CC)CCNC(=O)c1cc2c(=O)n(CC)c3ccccc3c2s1	2	-12	43	-39	-7	28	/
C[C@@H]1CN([C@@H](C)CO)C(=O)Cc2cc(NC(=O)CCC(F)(F)F)ccc2O[C@H]1CN(C)S(=O)(=O)c1ccccc1	9	-2	/	/	/	2	/
Nc1nc(Cl)nc(N(c2ccccc2)c2ccccc2)n1	8	2	-9	9	0	7	/
O=c1c(Cl)cc(Cl)nn1-c1ccccc1	88*	-5	26	-11	44	64*	1%
C[C@@H]1CN([C@@H](C)CO)C(=O)c2cc(NC(=O)Nc3ccc4c(c3)OCO4)ccc2O[C@@H](C)CCCCO[C@H]1CN(C)Cc1ccncc1	1	13	/	/	/	-9	/
C[C@H]1CN([C@@H](C)CO)C(=O)Cc2cc(NC(=O)CCCCCC(=O)Nc3ccccc3N)ccc2O[C@H]1CN(C)Cc1ccc(C(F)(F)F)cc1	36	-14	/	/	/	56*	-8%
CC1(C(=O)NCc2ccco2)Cc2c(-c3cccc(C(N)=O)c3)ccnc2O1 (configuration not stated)	/	-20	1	/	/	53*	-11%
Cc1cccc(S(=O)(=O)N2C[C@H](O)COC[C@H]3O[C@H](CC(=O)Nc4ccccc4)CC[C@@H]32)c1	9	-3	/	/	/	-4	/
C[C@@H]1CN([C@H](C)CO)C(=O)c2cc(C#CC3(O)CCCC3)cnc2O[C@H]1CN(C)C(=O)C1CCOCC1	-21	-1	/	/	/	-3	/
COc1ccc(CNC(=O)N2[C@H]3CC[C@@H]2C=C(c2ccc(F)cc2OCc2ccccc2)C3)cc1OC	26	19	21	?	/	-35	/
COc1ccc(NC(=O)N(C)[C@H]2C[C@H]3c4[nH]c5ccccc5c4CCN3C(=O)[C@H]2CO)cc1	-8	-16	33	-15	/	53*	-5%
COc1ccccc1NS(=O)(=O)c1cc(NC(=O)c2cc3ccccc3oc2=O)ccc1C	-5	-15	-3	0	-21	82*	17%
COc1cc(-c2coc3c(C(=O)NCc4ccc(C(F)(F)F)cc4)cccc23)ccc1O	14	-2	2	/	/	62*	7%
